In the library only some 3.2% were active in any assay of this set; here they are far more common.
GoLoco inh red – qHTS Assay for Inhibitors of RGS12 GoLoco Motif Activity (Red Fluorophore) | Guanine nucleotide-binding protein G(i) subunit alpha-1 (Homo sapiens), P63096 | Gai1:RGS12 GoLoco peptide FP, rhodamine, 10 min | Potency, µM (highest dose often 61.6 µM), usual class: inhibitors | actives 0.44% (n = 230,000) | AID 880, 2007; active = well fitted inhibition curve with a large enough effect, not every such curve was filed as active; inactive = no such curve, though single readings can be large or run the other way; note: nearly all actives have a fitted effect of over 30% in size
Target sequence (P63096 whole entry, looked up): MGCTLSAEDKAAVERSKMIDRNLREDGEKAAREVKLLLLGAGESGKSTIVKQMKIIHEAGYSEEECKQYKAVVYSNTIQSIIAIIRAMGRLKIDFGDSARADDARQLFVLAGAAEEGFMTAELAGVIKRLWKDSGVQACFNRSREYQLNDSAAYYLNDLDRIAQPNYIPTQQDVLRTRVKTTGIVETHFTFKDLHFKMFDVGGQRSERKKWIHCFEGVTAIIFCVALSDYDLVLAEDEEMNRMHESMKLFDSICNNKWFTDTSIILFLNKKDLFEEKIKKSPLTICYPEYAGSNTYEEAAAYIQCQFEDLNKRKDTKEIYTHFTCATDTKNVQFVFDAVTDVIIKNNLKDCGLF
Tau fibril ThT – qHTS for Inhibitors of Tau Fibril Formation, Thioflavin T Binding. Microtubule-associated protein tau (Homo sapiens), P10636. actives 2.1% (n = 270,000). Potency, µM (doses to about 57.4 µM), usual class: inhibitors. recombinant tau K18 P301L, heparin-induced fibrillization, ThT fluorescence. AID 1460, 2008; note: nearly all actives have a fitted effect of over 55% in size
Target sequence (P10636 561-689 P618L limits assumed): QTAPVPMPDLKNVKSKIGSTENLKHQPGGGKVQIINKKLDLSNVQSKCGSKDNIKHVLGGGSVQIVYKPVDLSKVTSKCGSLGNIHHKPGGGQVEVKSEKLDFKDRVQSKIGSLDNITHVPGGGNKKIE
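Using a mix of unlabeled (15 uM) and Alexa 594-labeled (0.24 uM) tau K18 P301L, heparin-triggered fibrillization over 6 hr at 37 C was scored by ThT fluorescence.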
Tau fluor cs – Counterscreen qHTS for Inhibitors of Tau Fibril Formation, Fluorescence Polarization. tau K18 P301L (four-repeat tau fragment) Alexa594 fluorescence, heparin fibrillization. Potency, µM (series often up to 57.7 µM). actives 0.93% (n = 280,000); note: nearly all actives have a fitted effect of over 55% in size
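Human K18 P301L tau (15 uM unlabeled plus 0.24 uM Alexa 594-labeled, final) in 100 mM sodium acetate pH 7 was mixed with compound and 20 uM heparin and incubated 6 hr at 37 C.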
TexasRed fluor – Total Fluorescence Counterscreen for Inhibitors of the Interaction of Thyroid Hormone Receptor and Steroid Receptor Coregulator 2. AID 1479, 2009. Potency, µM (top dose mostly 106 µM). TRb/SRC2 Texas Red total fluorescence interference. actives 0.29% (n = 280,000); active = well fitted curve in either direction with a large enough effect; inconclusive = small, poorly fitted or top-dose-only effect
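Flags fluorescent or light-absorbing compounds by total fluorescence, S + 2P, at 555 nm excitation and 632 nm emission. Mixture: 20 nM Texas Red SRC2 peptide, 0.6 uM human TRb LBD, 1 uM T3, 5% DMSO; compound exposure 5 h at ambient temperature.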
TRb-SRC2 inh – qHTS for Inhibitors of the Interaction of Thyroid Hormone Receptor and Steroid Receptor Coregulator 2 | Potency, µM (top dose mostly 106 µM), actives largely listed as inhibitors | actives 0.065% (n = 280,000) | AID 1469, 2008 | Thyroid hormone receptor beta (Homo sapiens), P10828 | TRbeta-SRC2 peptide binding, fluorescence polarization; receptor liganded with 1 µM T3; note: nearly all actives have a fitted effect of over 50% in size
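Quantitative HTS by FP: 0.6 uM TRb LBD, 20 nM labeled SRC2 20-mer, 1 uM T3, 5% DMSO; 5 hr ambient incubation; % activity per concentration and potencies from concentration series.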
Tau FP inhib – qHTS for Inhibitors of Tau Fibril Formation, Fluorescence Polarization; Potency, µM (series often up to 57.7 µM), hits mostly inhibitors; Microtubule-associated protein tau (Homo sapiens), P10636; actives 0.39% (n = 280,000); K18 P301L tau heparin fibrillization, Alexa594 FP, 6 h; note: nearly all actives have a fitted effect of over 55% in size
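FP of Alexa 594-tau after heparin (20 uM) induction. Substrate: human K18 P301L, 15 uM unlabeled, 0.24 uM labeled. Buffer 100 mM sodium acetate pH 7. 6 hr, 37 C.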
Of the large screens only hits and unclear results are named; the others gave an inactive call; [ ] = another dose, or the depositor's remark. Unless noted, calls come from the whole dose curve; as a rule, active = well fitted curve in the direction sought with a large enough effect; inconclusive = small, poorly fitted or top-dose-only effect, or another doubt; inactive = no such curve, though single readings can be large; an effect the other way counts as inactive or inconclusive.

Cc1cccc2c(N=Nc3ccc(S(=O)(=O)Nc4cccc(Cl)c4)cc3[N+](=O)[O-])c(O)[nH]c12	Tau fibril ThT inconclusive, Tau fluor cs 5.62µM[quencher]
Oc1c(Cl)cc(Cl)cc1/C=N/NC(=S)NC1CC2C=CC1C2 (stereo not drawn)	Tau fibril ThT inconclusive, Tau fluor cs 28.2µM[quencher]
COc1ccc(/C=C/C(=O)c2cc(Cl)ccc2O)c(OC)c1	Tau fibril ThT 16µM
O=S(=O)(c1ccc2nc(-c3ccccc3)[nH]c2c1)N1CCN(c2cccc(Cl)c2)CC1	Tau fluor cs inconclusive, Tau FP inhib inconclusive
COc1ccc(N=Cc2sc(O)c3ccccc23)cc1	Tau fibril ThT inconclusive, Tau fluor cs 7.1µM[quencher], Tau FP inhib inconclusive
COc1ccc(OC)c(S(=O)(=O)Nc2ccc(O)c3ccccc23)c1	Tau fibril ThT 25.1µM, Tau fluor cs 28.2µM[quencher], Tau FP inhib inconclusive
COCCNC(=O)CSc1nc2cc3c(cc2c(=O)n1CCCCCC(=O)NCCc1ccc(OC)c(OC)c1)OCO3	none (no result: GoLoco inh red)
COc1ccc(N=Cc2c(O)c3ccccc3n2C(C)=O)cc1	Tau fibril ThT 16µM, Tau fluor cs inconclusive, Tau FP inhib inconclusive
Cc1ccc(C)c2sc(N)nc12	none
O=C(NCc1ccco1)/C(=C\c1ccco1)NC(=O)c1ccco1	Tau fibril ThT 40µM, Tau fluor cs inconclusive, Tau FP inhib inconclusive
CC(C)(C)C1CCc2onc(C(=O)Nc3sc4c(c3C#N)CCCC4)c2C1 (stereo not drawn)	Tau fibril ThT 32µM, Tau FP inhib inconclusive (no result: GoLoco inh red)
O=C(NCCCN1CCCCC1)c1ccc2c(c1)sc1nc(-c3ccc(F)cc3)cn12	Tau fibril ThT inconclusive, TexasRed fluor 0.0009µM[quencher] (no result: GoLoco inh red)
S=C(Nc1ccc2nsnc2c1)N1CCCC1	Tau fibril ThT 25.1µM, TRb-SRC2 inh inconclusive, Tau FP inhib inconclusive
O=C(/C=C/c1ccco1)NC(=S)Nc1ccccc1O	Tau fibril ThT 22µM, Tau fluor cs inconclusive
COc1ccccc1C1CCN(C(=O)c2cccs2)CC1	none
CCCOC(=O)c1ccc(Oc2c(-c3ccc(OCC)cc3O)n[nH]c2C)cc1	Tau fluor cs 7.94µM[quencher], Tau FP inhib inconclusive
Cc1[nH]nc(N)c1-c1ccc(Cl)cc1	none
O=C(NC(=S)Nc1ccccc1)c1csnn1	Tau fibril ThT 10µM, Tau FP inhib inconclusive
O=c1c(-c2cc(-c3ccccc3)nc3c2COc2ccccc2-3)coc2ccc(Cl)cc12	TexasRed fluor 20µM[quencher] (no result: GoLoco inh red)
O=[N+]([O-])c1cc(C(F)(F)F)cc([N+](=O)[O-])c1NCCNC(=S)Nc1ccc(Cl)c(Cl)c1	Tau fibril ThT inconclusive, Tau fluor cs 5.6µM[quencher], Tau FP inhib inconclusive
COc1ccc(OC)c(/C=C/C(=O)N2C(=O)c3cccc(N)c3C2=O)c1	Tau fibril ThT 14.1µM, Tau FP inhib inconclusive
Cc1nc2cnc(N3CCOCC3)nc2n(Cc2cccs2)c1=O	none (no result: Tau fibril ThT, Tau fluor cs, TexasRed fluor, TRb-SRC2 inh, Tau FP inhib)
Cc1cc(N2CCN(C)CC2)nc2ccc(NC(=O)c3ccccc3F)cc12	Tau fibril ThT inconclusive, Tau fluor cs inconclusive
CN(C)c1ccc(C(c2nnnn2C(C)(C)C)N2CCc3ccccc3C2)cc1 (stereo not drawn)	Tau fibril ThT inconclusive
CCc1cccc(NC(=O)C2CCCN2S(=O)(=O)c2ccc3nc(-c4ccccc4)[nH]c3c2)c1 (stereo not drawn)	Tau fluor cs 14µM[quencher], Tau FP inhib 32µM (no result: GoLoco inh red)
O=C(Nc1ccc2nsnc2c1)N1CCCCCC1	none
COc1ccc(N=Nc2[nH]c3ccc(C)cc3c2O)cc1	GoLoco inh red 3.16µM, Tau fibril ThT inconclusive, Tau fluor cs inconclusive
Cc1ccc(C(=O)CSC2=NC(N)=C(C#N)C3(CCCCC3)C2C(N)=O)cc1 (stereo not drawn)	Tau fibril ThT 25.1µM, Tau FP inhib inconclusive
CC(=O)c1cc(NC(=O)c2ccc(Cl)cc2)c(=O)oc1/C=C/N(C)C	Tau fibril ThT 10µM, Tau FP inhib inconclusive
CCOc1ccc(CNCCCSc2nnnn2C)cc1OC	none (no result: GoLoco inh red)
O=c1cc(O)sc2ccccc12	none
COc1ccc(C2=CC3=CC(=O)C(C)(O)C(=O)C3=CO2)cc1 (stereo not drawn)	none
COc1ccc(NC(=O)c2cc3c(Cl)nc4ccccc4c3s2)c(OC)c1	none
N#Cc1cccc(-n2nnnc2-c2ccccn2)c1	Tau fibril ThT 6.3µM, Tau fluor cs 14µM[quencher] (no result: GoLoco inh red)
O=c1[nH]c2ccc(NC(=S)Nc3ccc(F)cc3)cc2[nH]1	Tau fibril ThT inconclusive
O=C1CCC/C(=N/Nc2ccc(Cl)cc2)C1	Tau fibril ThT 25µM, Tau fluor cs inconclusive, Tau FP inhib inconclusive
CC1=C(C)C(=O)N(c2ccccn2)C1=O	none
COCCCNC(=O)c1ccccc1Oc1ccccc1	none
CSCC[C@H](NC(=O)[C@H](CCCN=C(N)N)NC(=O)[C@@H]1CCCN1C(=O)[C@H](Cc1ccccc1)NC(=O)[C@H](C)NC(=O)[C@H](CC(C)C)NC(=O)[C@H](Cc1ccc(O)cc1)NC(=O)[C@H](CC(N)=O)NC(=O)[C@@H](N)CCSC)C(N)=O	none (no result: GoLoco inh red, Tau fibril ThT, Tau fluor cs, Tau FP inhib)
COc1ccc2c(c1)C(=O)C(=O)N2	none
Cc1cc(=O)n(CCCO)c(O)c1C#N	Tau fibril ThT inconclusive
Cc1ccc(Cn2cc(/C=C(/C#N)C(=O)Nc3cccc(Cl)c3)c3ccccc32)cc1	TexasRed fluor inconclusive, Tau FP inhib inconclusive (no result: GoLoco inh red)
Cc1ccc(C(C[N+](=O)[O-])n2nc(C)cc2C)cc1 (stereo not drawn)	none
O=C1C[C@@H](O)[C@@H](O)[C@H]2[C@@H]3C(=O)N(C[C@@H]4CCCO4)C(=O)[C@@H]3CC[C@H]12	none (no result: GoLoco inh red)
Cc1cc(C2=NNC(=Nc3ccccc3)SC2)c(C)n1C	Tau fibril ThT inconclusive

Source: PubChem
